This note sets out measurements from the OligoGym collection.
Also: reference of the scale not given here.

In this experiment the target is CA4. The experiment can be described thus: pooled miR-30 sensor sort-seq; sequence = guide strand. To be noted: shRNA.
Turning to TCGTAGTACAGCTTCTGAGAGA, the sensor-assay potency score (higher = more potent) was -0.918.
The same measure for TTTGCTTCTTATCGTAGCCAGA: -0.836.
The same measure for TTCTCATCGCAGGTCGGTGTGG: -1.28; for TTCTCTGTGAAGCTGAATGGGC: -0.889.
Then TCACTGTCTGTTCCTTGTCGTA, with -1.4; and TTGTTCTCCAGCAACATCATCA, with -1.13; and TCCAGCAACATCATCACTGAGT, with -1.67.
As to TTGTCGTAGTACAGCTTCTGAG, the sensor-assay potency score (higher = more potent) is -1.18.
Then TTATATGGCAAGTCGGACCAGT, with 0.112; and TTCCTTGTCGTAGTACAGCTTC, with -0.302; and TTGACTGGCACCAAGCAGGGGT, with -0.145.
Then TTATTTTGGACAGTCCACGTTT, with -0.237; and TTTTTGTCCACCTTTGCCTTGG, with -0.0193.
Then TTGAACCTCGTAGCACCAGTGT, with -1.16; and AATTTCGTCTTCAGGGTCCTGG, with 0.0795.
Turning to TGTCTGTTCCTTGTCGTAGTAC, the sensor-assay potency score (higher = more potent) is -0.69.
For TGTCGTAGTACAGCTTCTGAGA, the sensor-assay potency score (higher = more potent) was -0.691.
Then TTGTCCACCTTTGCCTTGGTGG, with -0.751.
Then TCGTAGTGCTCATCTCAGGTTT, with -0.761.
